Screens: PubChem BioAssay, several laboratories
NTR1 ag = agonists of human neurotensin receptor NTR1. P30989. NTR1-U2OS beta-arrestin-GFP spot imaging, agonist mode. activation, % at 20 µM. 330,000 compounds, 0.17% hits;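 active = activation at or above 40% of the spot to cytoplasm intensity ratio, with at least 20 cells analyzed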
AI-2 QS modul = modulates the Vibrio harveyi AI-2 quorum sensing system. activity change, % at 7.5 µM. Vibrio harveyi JMH597 AI-2 luminescence/OD600 ratio, 9 h; stronger effect = lower value; strain lacks LuxN and CqsS sensors; 0 = neutral-control median. 300,000 compounds, 0.4% hits; in the data active = activity change below about -75%, passing the limit was not always enough;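 also: luminescence divided by OD600 gain over 9 h not by final OD600 alone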
NR3A LBD binder = NR3A (human) ligand-binding domain modulation | 340,000 compounds, 2.5% hits | AID 1259313 | NR3A LBD differential scanning fluorimetry, Tm shift; 0% = protein alone, 100% = glycine-bound protein | Tm shift relative to glycine control, % at 25 µM;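 active = melting temperature shift of at least 10% of the positive control shift, at one fixed dose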
AHR activator = human AHR activation; P35869; AHR-responsive luciferase reporter cells, luminescence; activation, % at 5 µM; 320,000 compounds, 2.5% hits; in the data active = activation above about 47%
Target sequence (P35869 whole entry, looked up): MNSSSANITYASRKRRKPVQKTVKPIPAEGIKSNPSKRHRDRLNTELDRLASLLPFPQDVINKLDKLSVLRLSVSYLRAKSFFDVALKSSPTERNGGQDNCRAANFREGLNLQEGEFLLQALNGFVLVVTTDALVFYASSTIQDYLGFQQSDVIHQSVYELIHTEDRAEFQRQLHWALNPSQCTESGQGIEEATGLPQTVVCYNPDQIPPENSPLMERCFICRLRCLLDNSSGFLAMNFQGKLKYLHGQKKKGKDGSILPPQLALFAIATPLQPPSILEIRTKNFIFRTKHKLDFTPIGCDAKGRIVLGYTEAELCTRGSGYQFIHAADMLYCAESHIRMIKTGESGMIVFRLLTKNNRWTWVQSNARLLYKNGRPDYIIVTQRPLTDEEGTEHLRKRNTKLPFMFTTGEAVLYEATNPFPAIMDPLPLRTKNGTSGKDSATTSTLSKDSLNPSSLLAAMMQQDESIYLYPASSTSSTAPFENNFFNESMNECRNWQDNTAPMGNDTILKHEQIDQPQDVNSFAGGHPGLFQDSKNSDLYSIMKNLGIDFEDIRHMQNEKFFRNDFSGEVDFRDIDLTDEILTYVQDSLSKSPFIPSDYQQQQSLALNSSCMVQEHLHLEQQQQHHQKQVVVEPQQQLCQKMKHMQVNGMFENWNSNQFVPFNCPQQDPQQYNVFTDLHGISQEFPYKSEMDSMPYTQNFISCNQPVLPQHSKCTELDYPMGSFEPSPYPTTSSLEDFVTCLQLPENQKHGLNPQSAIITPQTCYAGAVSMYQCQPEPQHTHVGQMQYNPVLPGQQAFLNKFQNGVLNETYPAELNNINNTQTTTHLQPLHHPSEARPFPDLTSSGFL
Cardio protect = myocardial damage modulation in H9c2 cells. H9c2 cardiomyocytes, H2O2 injury protection, ATPLite, 2 h. protection from H2O2 cell death, % at 20 µM. 360,000 compounds, 0.63% hits;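 active = compounds giving at least 50% protection of heart cells from peroxide-induced death in the single-dose screen, raw or plate-pattern-corrected value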
Mot1-301 SUMO = inhibitors of SUMOylation pathway: yeast Mot1-301 growth rescue; S. cerevisiae Mot1-301 growth rescue, ATP luminescence, 38.5C; percent above DMSO median, 100 means doubled; growth rescue, % at 18.8 µM; 320,000 compounds, 1% hits;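 active = every valid replicate shows activation above 250% relative to neutral control wells; inactive = the rest, any valid replicate at or below 250%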
Hits are given with their value; – = inactive; · = no result shown. Only some compounds are listed: those with a hit (about 6.2% of all), similar ones and a draw of the others.

SMILES	NTR1 ag	AI-2 QS modul	NR3A LBD binder	AHR activator	Cardio protect	Mot1-301 SUMO
O=[N+]([O-])c1ccccc1/C=N/Nc1nc(N2CCCC2)nc(N2CCCC2)n1	–	–	–	51	–	–
COc1ccc(Nc2ncnc3sc(-c4ccccc4)cc23)cc1OC	–	–	13	–	–	–
O=C(Cc1ccc(S(=O)(=O)N2CCOCC2)s1)Nc1cc(C(F)(F)F)ccc1N1CCCC1	–	–	–	–	–	–
COc1ccc(OCc2cc(/C=N\NC(=O)c3ccccc3)ccc2OC)cc1	–	–	–	–	–	–
CCOC(=O)c1c(C2COc3ccccc3O2)csc1NC(=O)c1ccccc1 (centres undefined)	–	–	11	–	–	–
O=C(NCc1ccc2c(c1)OCO2)Nc1ccc(Cl)cc1	–	–	–	–	–	–
COCCNC(=O)CSc1nnc(NC(=O)C2CC(=O)N(c3ccccc3OC)C2)s1 (centres undefined)	–	–	–	–	–	–
Oc1ccccc1Nc1nc(-c2ccccc2O)nc2ccccc12	–	–	28	·	–	–
C/C(=N\NC(=S)Nc1cccc(C)c1)c1cccc(N)c1	–	–	–	–	–	–
CC(=O)c1sc(N/N=C\c2c(O)ccc3ccccc23)nc1C	–	–	–	65	–	–
COc1ccccc1NS(=O)(=O)c1ccc(OC)c(OC)c1	–	–	–	–	–	–
COC(=O)c1c(O)cc(C(C)(C)C)n(-c2ccccc2)c1=O	–	–	18	–	–	–
COc1ccc(C(=O)NCCCN2CCOCC2)cc1	–	–	–	–	–	–
C=CCC(O)(CC=C)CNC(=O)c1ccc(OC)c(OC2CCN(C(C)=O)CC2)c1	–	–	–	·	–	–
CCn1c(C)nc2cc(C(=O)NNC(=S)NC(=O)c3ccc(OC)cc3)ccc21	–	-85.4	–	–	–	–
Cc1ccc(NC(=S)NNC(=O)c2cccc([N+](=O)[O-])c2)cc1Cl	–	–	11.9	–	–	–
CC(=O)c1ccc(O)c(CC=C(C)C)c1	–	–	–	–	–	–
NC(=O)c1oc2ccccc2c1NC(=O)c1ccccc1	–	–	–	69	–	–
CCCC(=O)Nc1nnc(SCC(=O)NC2CC2)s1	–	–	–	–	–	–
O=C1N=c2ccccc2=C1c1sc(=S)n(NC(=O)c2ccccc2)c1O	–	–	31	–	–	–
CCOc1ccc(-n2c(N)c(-c3nc4ccccc4[nH]3)sc2=S)cc1	–	–	–	72	–	–
N#CC1=C(N)SC(N)=C(C#N)C1Cc1ccccc1	–	–	–	–	–	–
COc1cccc(NC(=O)c2ccc3c(c2)OCCO3)c1	–	–	12	·	–	·
CCOc1ccccc1N(CC(=O)Nc1cccc2ccccc12)S(C)(=O)=O	–	–	–	–	–	–
O=c1c(O[C@@H]2O[C@H](CO)[C@@H](O)[C@H](O)[C@H]2O)c(-c2ccc(O)c(O)c2)oc2cc(O)cc(O)c12	–	–	·	·	·	·
SMILES	NTR1 ag	AI-2 QS modul	NR3A LBD binder	AHR activator	Cardio protect	Mot1-301 SUMO
O=C(NC(NC(=S)Nc1ccccc1)C(Cl)(Cl)Cl)c1cccc(Cl)c1 (centres undefined)	–	–	23.6	–	–	–
Cc1ccc2nc(SCC(=O)Nc3ccc4c(c3)OCCO4)[nH]c2c1	–	–	–	–	–	–
CSc1ccc(S(=O)(=O)N2CCC(C(=O)Nc3ccc(C(N)=O)cc3)CC2)cc1	–	–	–	–	–	–
Cc1ccc(-c2csc(NC(=O)CCNC(=O)c3ccc(Cl)cc3)n2)cc1	–	–	–	–	–	–
C=CCn1c(-c2ccc(OC)cc2)nc2nc3ccccc3nc21	–	–	–	–	–	–
O=c1c2cc(N3CCOCC3)ccc2[nH]c(=S)n1Cc1cccc(Cl)c1	–	–	31.0	–	–	–
C/C(=N/NS(=O)(=O)c1ccc(Br)cc1)c1cccc(NC(=O)C2CC2)c1	·	·	·	·	–	·
COc1cccc(N2CCN(c3ncnc4c3[nH]c3ccccc34)CC2C)c1 (centres undefined)	–	–	·	–	·	523
COc1ccc(S(=O)(=O)N2CCc3ccccc32)cc1C(=O)N1CCOCC1	–	–	–	–	–	–
COc1ccc(CCNC(=O)CN2C(=O)c3cccc4cccc(c34)C2=O)cc1OC	–	–	–	–	–	–
COc1cccc(NC(=O)c2cccc(Cl)c2)c1	–	·	28	–	–	–
CC(C)COC(=O)N(C)C[C@@H]1OCc2cnnn2CCCC(=O)N([C@@H](C)CO)C[C@H]1C	·	·	·	·	–	·
COc1cc(OC)cc(-c2sc3ccc(OC)cc3c2-c2ccc(OCCN3CCOCC3)cc2)c1	–	·	11	·	–	·
S=C(NCCN1CCOCC1)Nc1ccc(-c2nc3ccccc3[nH]2)cc1	–	–	15	–	–	–
Cc1cc(C(=O)N/N=C/c2ccc(-c3cccc(Br)c3)o2)n[nH]1	–	–	15	–	–	–
CCn1c(SCC(=O)Nc2ccccc2)nc2ccccc2c1=O	–	–	–	–	–	–
Cc1nc2ccccc2cc1C(=O)NCc1ccccc1	–	–	–	–	–	–
COc1ccc(/C=N/NC(=O)c2[nH]nc3c2CCc2ccccc2-3)cc1OC	–	–	33.6	–	–	–
Oc1ccccc1-c1cc(-c2ccccc2)no1	–	–	19	–	–	–
O=C(Nc1ccc(-c2nc3ccccc3[nH]2)cc1)c1ccco1	–	–	35.2	–	–	–
CCCN1CCc2c(sc(NC(=O)C3CCN(S(=O)(=O)c4cccs4)CC3)c2C(N)=O)C1	–	–	–	–	–	–
CCN(CC)C(=O)CSc1nc(N)c(C#N)c(-c2cccs2)c1C#N	–	–	–	77	–	–
CCn1cc(C(=O)Nc2cccc(NC(C)=O)c2)c2cc(OC)c(OC)cc2c1=O	–	–	–	–	54.9	–
COc1ccccc1CNCC(=O)N1CC(=O)Nc2ccccc21	–	–	–	60	–	–
CC(C)c1ccc(NC(=O)C2Cc3c(-c4ccccc4Oc4ccccc4)ccnc3O2)cc1 (centres undefined)	·	·	·	·	–	·
SMILES	NTR1 ag	AI-2 QS modul	NR3A LBD binder	AHR activator	Cardio protect	Mot1-301 SUMO
COc1ccc([N+](=O)[O-])cc1/C=N/Nc1nc(N2CCCCC2)nc(N2CCCCC2)n1	–	–	29	–	–	–
Cc1cn([C@H]2C[C@H](O)[C@@H](CCC(=O)NCCc3cnc[nH]3)O2)c(=O)[nH]c1=O	·	·	–	·	–	·
CC(=O)Nc1cccc(-c2cc(NC(C)=O)c3ncc(-c4cccc(C(C)=O)c4)n3c2)c1	·	·	·	·	59	·
COc1ccccc1-c1sc2ccccc2c1C#Cc1ccc(N(C)C)cc1	–	·	–	–	–	–
Cc1ccc(COC(=O)CN2C(=O)NC3(CCCCC3C)C2=O)cc1 (centres undefined)	–	·	11	·	–	·
COc1cccc(NC(=O)c2ccc3nc(C)c(N(C)Cc4ccc(NC(C)=O)cc4)n3c2)c1	·	·	·	·	–	·
